Source: PubChem (National Center for Advancing Translational Sciences (NCATS))
The full list was thinned out, with hits kept by preference.
Pf Dd2 growth: blocks in vitro growth of P. falciparum Dd2 | P. falciparum Dd2 growth, SYBR Green, 72 h | AID 1347417 | Potency, µM (highest dose often 28.9 µM), hits mostly inhibitors | actives 4.3% (n = 120,000); active = well fitted inhibition curve with a large enough effect; note: nearly all actives have a fitted effect of over 65% in size
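Readout: SYBR Green fluorescence, 485 nm excitation, 535 nm emission, after ~16 h lysis at 37C. Before that, Dd2-infected red cells (2.5% hematocrit) grew 72 h with compound, 29 uM top final concentration.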
A number is an active result; . = inactive; [ ] = dose if it differs, or a comment.

SMILES	Pf Dd2 growth
O=C(c1ccc(F)cc1)N1CCCC(n2cc(-c3nc(-c4ccccc4)no3)nn2)C1 (stereo not given)	.
COc1ccccc1N1CCN(c2ncccc2-c2nc(-c3ccc(Cl)cc3)no2)CC1	.
COc1ccc2[nH]c3c(c2c1)CCNC31CCN(C(=O)Cc2cccc(F)c2)CC1	7.08µM
Cc1ccncc1C(=O)N1CCOc2c(O)cc(-c3ccccc3C)cc2C1	.
Cc1noc(-c2cccc(F)c2)c1C(=O)NCc1ccc(Cl)cc1	.
COCc1nc(-c2ccc(OC3CN(C(=O)c4cc(C)n(C)n4)C3)cc2)no1	7.9µM
O=C(CC1CCCCN(Cc2ccccc2)C1=O)NC1CC1 (stereo not given)	.
COc1ccc2c(CNCc3ccc(C)o3)c(C(=O)O)n(Cc3ccccc3)c2c1	.
CS(=O)(=O)N1CCOC(Cn2ccnc2-c2ccc(CO)o2)C1 (stereo not given)	.
O=C(CCNc1c(-c2cccc(F)c2)nc2cnccn12)NCc1ccc(Cl)cc1	.
COc1ccc(CCC(=O)N2CCC3(CC2)CC(O)CCO3)cc1 (stereo not given)	.
O=C(Nc1ccc(F)cc1)c1ccc(-n2cnnc2)cc1	.
Cc1ccc(CSc2nc3ccncc3n2Cc2nc(-c3ccc(Cl)cc3)oc2C)cc1	.
COC(=O)[C@@H](C)NC(=O)[C@H]1CN(C(=O)c2cccnc2)CCN1C(=O)NC(C)C	.
COc1ccc(C(=O)N2CCC(C(=O)N3CCCCCCNC(=O)CC3)CC2)cc1F	.
COCCN1C(=O)[C@H]2CN(Cc3ccc(OC(F)(F)F)cc3)C[C@H]2C1=O	.
CC1CCCN(C(=O)c2cc3c(Cl)nc4ccccc4c3s2)C1 (stereo not given)	.
O=C(c1ccc(-c2ccc(N3CCCCC3)nc2)cc1)N1CCCC1	.
CCCCC(=O)Nc1c(C(=O)N2CCN(c3ccccc3F)CC2)oc2ccccc12	11µM
COCCN1C(=O)CO[C@H]2CN(C(=O)Nc3ccc(F)cc3)C[C@H]21	.
Cc1cnc(CN2CC3(CCCN(c4ccc(C#N)cn4)C3)CCC2=O)cn1 (stereo not given)	.
O=C1NCCCCCN(C(=O)Cc2cccc(F)c2)[C@H]2CCC[C@@H]12	.
O=C(Cn1nc2c(cc1=O)CCCC2)N1CCN(c2ccc(C(F)(F)F)cn2)CC1	.
CC(C)NC(=O)N1CC[C@H](c2nc3ccc(F)cc3[nH]2)C1	.
CC(C)c1nc2c(c(-c3ccc(O)cc3)n1)CCN(Cc1cncs1)CC2	.
SMILES	Pf Dd2 growth
CCc1nc(NC(CCn2cncn2)c2ccccc2)c2cnn(C)c2n1 (stereo not given)	.
CCOC(=O)C1CCN(c2nc3ccccc3nc2Cl)CC1	.
COCCOC1CCN(S(=O)(=O)c2ccc(F)cc2)CC1	.
CCOc1cc(=O)n2c(c1C(=O)Nc1cc(C)ccc1OC)CCCC2	.
CC(=O)N1CC2(CCCN2CC2CC2)Cc2ccccc21 (stereo not given)	10µM
CNC(=O)[C@@H]1CN(C(=O)c2cnn(C)c2)C[C@H]1COC	.
COC(=O)COc1ccc(C(=O)N[C@@H]2CN(C(=O)NC(C)C)CCC[C@H]2O)cc1	.
COc1ncc(-c2nc(-c3c(C)noc3C)cc3c2cc(C)n3CCN(C)C)cn1	14µM
Cc1cc(Cn2cc3c4c(cccc42)[C@H](CC(C)C)N[C@H](C(=O)NCCN2CCOCC2)C3)no1	.
CCCNc1cc(N2CCC(CCC(=O)Nc3cccc(C)c3)CC2)ncn1	.
CC(C)NC(=O)C1CCc2nnc(C3CCN(C(=O)c4ccccc4)CC3)n21 (stereo not given)	.
CCOC(=O)c1sc(NC(=O)C2CC(=O)N(c3n[nH]c4ccccc34)C2)nc1C (stereo not given)	.
CC1(COc2ccc3[nH]ccc3c2)COc2ccc(C(=O)N3CC(O)C3)cc2N1 (stereo not given)	.
COc1ccc2c(CNCc3cccs3)c(C(=O)O)n(Cc3ccc(F)cc3)c2c1	.
Cc1cc(C)c(CNC(=O)c2nc(-c3ccccc3)cc3[nH]ccc23)c(=O)[nH]1	.
COCCNC(=O)CCC1CCN(C(=O)c2ccccc2Cl)CC1	.
COc1cccc(CN2CCNc3cnc(Nc4ccccc4)cc3C2)c1	.
CCCCNC(=O)c1ccc2c(c1)N(C(=O)c1ccc(F)cc1)CC2	.
COCCNC(=O)[C@@H]1C[C@H](Oc2ccccc2)CN1C(=O)Nc1ccc2c(c1)OCCO2	.
O=C1NC(=NC2CCCC2)C2(CCN(Cc3cccnc3)CC2)N1c1cc(F)cc(F)c1	.
CCOc1ccc(CC(=O)NC2CCN(c3cc(-c4ccccc4)[nH]n3)CC2)cc1	.
Cc1nn(-c2ccc(C(F)(F)F)cc2)c(C)c1[C@@H]1C=C[C@@H](NC(=O)c2cccs2)C1	2.8µM
O=C1CCN(S(=O)(=O)c2ccccc2)CCCNCCN1	.
CCCN1CCN(C(=O)c2cc(-c3ccc(F)cc3)cn2CC)CC1	.
COc1ccc(-c2nc3c(c(=O)[nH]2)CCN(C(=O)c2nccc4ccccc24)C3)cc1	5.01µM
CS(=O)(=O)N1CCc2ccc(C(=O)Nc3ccc(Oc4ccccc4)cc3)cc21	.
CCCC(=O)Nc1c(C(=O)N2CCN(c3ccccc3)CC2)oc2ccccc12	.[5.79 µM]
